# Source: PMC8384837, “Expanding the binding specificity for RNA recognition by a PUF domain”
# Legend:
# Experiment in all cases: yeast three-hybrid, YBZ-1, SC-Leu-His + 0.5 mM 3-AT, 4 days
# Conditions in all cases: tags: N-Gal4 AD-HA kept; label: inside an RPR1-promoter hybrid RNA with tandem MS2 sites; ssRNA
# PUM1 PUF domain R5-GVE = PUM1 PUF domain R5-GVE (Homo sapiens, UniProt Q14671 828-1176, C1007G;R1008V;Q1011E)
# How it was run: (§1)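 The interaction score is the log change in how often each variant appears, from input to selection. Frequencies came from PCR-amplified, Illumina-sequenced repeat regions of Pumilio-1 PUF domain libraries grown in strain YBZ-1 (LexA–MS2 coat fusion, HIS3 reporter) alongside matching RNA elements. Input plates were SC-Leu and selection plates were SC-Leu-His + 0.5 mM 3-AT, each for four days, and the log2 calculation used a pseudocount of 1 where a variant was absent.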
# PUM1 PUF domain R5-KHW = PUM1 PUF domain R5-KHW (Homo sapiens, UniProt Q14671 828-1176, C1007K;R1008H;Q1011W)
# How it was run: as §1
# PUM1 PUF domain R5-DQQ = PUM1 PUF domain R5-DQQ (Homo sapiens, UniProt Q14671 828-1176, C1007D;R1008Q)
# How it was run: as §1
# PUM1 PUF domain R5-LYC = PUM1 PUF domain R5-LYC (Homo sapiens, UniProt Q14671 828-1176, C1007L;R1008Y;Q1011C)
# How it was run: as §1
# PUM1 PUF domain R5-RYW = PUM1 PUF domain R5-RYW (Homo sapiens, UniProt Q14671 828-1176, C1007R;R1008Y;Q1011W)
# How it was run: as §1
# PUM1 PUF domain R4-DHL = PUM1 PUF domain R4-DHL (Homo sapiens, UniProt Q14671 828-1176, N971D;Q975L)
# How it was run: as §1
# PUM1 PUF domain R8-KRL = PUM1 PUF domain R8-KRL (Homo sapiens, UniProt Q14671 828-1176, N1122K;Y1123R;Q1126L)
# How it was run: as §1
# PUM1 PUF domain R4-NRM = PUM1 PUF domain R4-NRM (Homo sapiens, UniProt Q14671 828-1176, H972R;Q975M)
# How it was run: as §1
# PUM1 PUF domain R8-QWR = PUM1 PUF domain R8-QWR (Homo sapiens, UniProt Q14671 828-1176, N1122Q;Y1123W;Q1126R)
# How it was run: as §1
# PUM1 PUF domain R4-RHA = PUM1 PUF domain R4-RHA (Homo sapiens, UniProt Q14671 828-1176, N971R;Q975A)
# How it was run: as §1
# PUM1 PUF domain R8-RWN = PUM1 PUF domain R8-RWN (Homo sapiens, UniProt Q14671 828-1176, N1122R;Y1123W;Q1126N)
# How it was run: as §1
# PUM1 PUF domain R4-NNH = PUM1 PUF domain R4-NNH (Homo sapiens, UniProt Q14671 828-1176, H972N;Q975H)
# How it was run: as §1
# PUM1 PUF domain R4-PYL = PUM1 PUF domain R4-PYL (Homo sapiens, UniProt Q14671 828-1176, N971P;H972Y;Q975L)
# How it was run: as §1
# PUM1 PUF domain R4-CMS = PUM1 PUF domain R4-CMS (Homo sapiens, UniProt Q14671 828-1176, N971C;H972M;Q975S)
# How it was run: as §1
# PUM1 PUF domain R6-VWY = biological target: T1, PUM1 PUF domain R6-VWY (Homo sapiens, UniProt Q14671 828-1176, N1043V;Y1044W;Q1047Y)
# T1 sequence: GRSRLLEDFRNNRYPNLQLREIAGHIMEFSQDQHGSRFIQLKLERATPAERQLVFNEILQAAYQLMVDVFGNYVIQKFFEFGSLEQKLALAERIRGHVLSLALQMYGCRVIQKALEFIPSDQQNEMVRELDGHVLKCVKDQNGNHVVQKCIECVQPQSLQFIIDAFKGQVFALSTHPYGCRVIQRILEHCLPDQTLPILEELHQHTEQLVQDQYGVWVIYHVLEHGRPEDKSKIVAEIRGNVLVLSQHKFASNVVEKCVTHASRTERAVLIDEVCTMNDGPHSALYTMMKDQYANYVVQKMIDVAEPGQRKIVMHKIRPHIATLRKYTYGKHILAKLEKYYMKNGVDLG
# How it was run: as §1
# PUM1 PUF domain R1-KCV = PUM1 PUF domain R1-KCV (Homo sapiens, UniProt Q14671 828-1176, S863K;R864C;Q867V)
# How it was run: as §1
# PUM1 PUF domain R3-RSH = PUM1 PUF domain R3-RSH (Homo sapiens, UniProt Q14671 828-1176, C935R;R936S;Q939H)
# How it was run: as §1
# PUM1 PUF domain R2-RKA = PUM1 PUF domain R2-RKA (Homo sapiens, UniProt Q14671 828-1176, N899R;Y900K;Q903A)
# How it was run: as §1
# PUM1 PUF domain R7-LTC = PUM1 PUF domain R7-LTC (Homo sapiens, UniProt Q14671 828-1176, S1079L;N1080T;E1083C)
# How it was run: as §1
sequence,measurement,setting,value
GGCUAGAACUAGUGGAUCCCCCGGCGCCCGGCGGCUCGAGCCCGGGUAAGUGUGAAUAGUCUGCAUGCCGCCGGGCGCCAUGCCUGCAGGUCGACUCUAGAAAACAUG,binding signal,PUM1 PUF domain R5-GVE,3.01 log2 enrichment (interaction score)
GGCUAGAACUAGUGGAUCCCCCGGCGCCCGGCGGCUCGAGCCCGGGUAAGUGUCAAUAGUCUGCAUGCCGCCGGGCGCCAUGCCUGCAGGUCGACUCUAGAAAACAUG,binding signal,PUM1 PUF domain R5-KHW,2.97 log2 enrichment (interaction score)
same,binding signal,PUM1 PUF domain R5-DQQ,5.11 log2 enrichment (interaction score)
GGCUAGAACUAGUGGAUCCCCCGGCGCCCGGCGGCUCGAGCCCGGGUAAGUGUUAAUAGUCUGCAUGCCGCCGGGCGCCAUGCCUGCAGGUCGACUCUAGAAAACAUG,binding signal,PUM1 PUF domain R5-KHW,3.92 log2 enrichment (interaction score)
same,binding signal,PUM1 PUF domain R5-LYC,2.27 log2 enrichment (interaction score)
same,binding signal,PUM1 PUF domain R5-RYW,3.92 log2 enrichment (interaction score)
GGCUAGAACUAGUGGAUCCCCCGGCGCCCGGCGGCUCGAGCCCGGGUAAGUGUAAAUAGUCUGCAUGCCGCCGGGCGCCAUGCCUGCAGGUCGACUCUAGAAAACAUG,binding signal,PUM1 PUF domain R4-DHL,2.49 log2 enrichment (interaction score)
same,binding signal,PUM1 PUF domain R5-LYC,3.33 log2 enrichment (interaction score)
same,binding signal,PUM1 PUF domain R8-KRL,1.26 log2 enrichment (interaction score)
same,binding signal,PUM1 PUF domain R4-NRM,3.21 log2 enrichment (interaction score)
same,binding signal,PUM1 PUF domain R8-QWR,4.74 log2 enrichment (interaction score)
same,binding signal,PUM1 PUF domain R4-RHA,3.02 log2 enrichment (interaction score)
same,binding signal,PUM1 PUF domain R5-RYW,2.33 log2 enrichment (interaction score)
same,binding signal,PUM1 PUF domain R5-DQQ,2.81 log2 enrichment (interaction score)
same,binding signal,PUM1 PUF domain R8-RWN,4.57 log2 enrichment (interaction score)
GGCUAGAACUAGUGGAUCCCCCGGCGCCCGGCGGCUCGAGCCCGGGUAAGUGUAUAUAGUCUGCAUGCCGCCGGGCGCCAUGCCUGCAGGUCGACUCUAGAAAACAUG,binding signal,PUM1 PUF domain R4-DHL,3.13 log2 enrichment (interaction score)
same,binding signal,PUM1 PUF domain R4-NNH,2.5 log2 enrichment (interaction score)
same,binding signal,PUM1 PUF domain R4-PYL,3.32 log2 enrichment (interaction score)
same,binding signal,PUM1 PUF domain R4-CMS,3.01 log2 enrichment (interaction score)
GGCUAGAACUAGUGGAUCCCCCGGCGCCCGGCGGCUCGAGCCCGGGUAAGUGAAAAUAGUCUGCAUGCCGCCGGGCGCCAUGCCUGCAGGUCGACUCUAGAAAACAUG,binding signal,PUM1 PUF domain R6-VWY,3.66 log2 enrichment (interaction score)
GGCUAGAACUAGUGGAUCCCCCGGCGCCCGGCGGCUCGAGCCCGGGUAAGUGUAAAUUGUCUGCAUGCCGCCGGGCGCCAUGCCUGCAGGUCGACUCUAGAAAACAUG,binding signal,PUM1 PUF domain R1-KCV,3.99 log2 enrichment (interaction score)
GGCUAGAACUAGUGGAUCCCCCGGCGCCCGGCGGCUCGAGCCCGGGUAAGUGUACAUAGUCUGCAUGCCGCCGGGCGCCAUGCCUGCAGGUCGACUCUAGAAAACAUG,binding signal,PUM1 PUF domain R4-CMS,2.83 log2 enrichment (interaction score)
GGCUAGAACUAGUGGAUCCCCCGGCGCCCGGCGGCUCGAGCCCGGGUAAGUGUAAUUAGUCUGCAUGCCGCCGGGCGCCAUGCCUGCAGGUCGACUCUAGAAAACAUG,binding signal,PUM1 PUF domain R3-RSH,3.41 log2 enrichment (interaction score)
GGCUAGAACUAGUGGAUCCCCCGGCGCCCGGCGGCUCGAGCCCGGGUAAGCGUAAAUAGUCUGCAUGCCGCCGGGCGCCAUGCCUGCAGGUCGACUCUAGAAAACAUG,binding signal,PUM1 PUF domain R8-KRL,3.37 log2 enrichment (interaction score)
same,binding signal,PUM1 PUF domain R8-QWR,5.32 log2 enrichment (interaction score)
same,binding signal,PUM1 PUF domain R8-RWN,0.65 log2 enrichment (interaction score)
GGCUAGAACUAGUGGAUCCCCCGGCGCCCGGCGGCUCGAGCCCGGGUAAGUGUAAAGAGUCUGCAUGCCGCCGGGCGCCAUGCCUGCAGGUCGACUCUAGAAAACAUG,binding signal,PUM1 PUF domain R2-RKA,7.14 log2 enrichment (interaction score)
GGCUAGAACUAGUGGAUCCCCCGGCGCCCGGCGGCUCGAGCCCGGGUAAGUUUAAAUAGUCUGCAUGCCGCCGGGCGCCAUGCCUGCAGGUCGACUCUAGAAAACAUG,binding signal,PUM1 PUF domain R7-LTC,3.36 log2 enrichment (interaction score)
